Results on one compound are retold here after PubChem BioAssay (EPA / NIEHS).

SMILES strings stand for the structures. Inconclusive results are not listed. Calls of active or inactive are those of the source. The calls were made as follows, unless noted: active = hit-call score of the fitted dose curve at least 0.9, where 1 is the maximum; inactive = score below 0.9.

Experiment [1] is described as follows: CCTE_Shafer_MEA_dev_firing_rate_mean: CCTE's Neural Network Formation Assay for Mean Firing Rate, Shafer Lab (AID 2284031).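 Also: curve fitted for loss of firing so AC50 reflects decreased mean firing rate.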 An outline of the steps:
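Read-out: spike count/recording length, averaged over active electrodes, then AUC across days 5, 7, 9, 12. Rat cortical cultures on MEA; continuous 12-day exposure, media and treatment renewed DIV 5, 9; DMSO baseline.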

The nature of experiment [2]: CCTE_Shafer_MEA_dev_per_burst_spike_percent: CCTE's Neural Network Formation Assay for Percent of Spikes in a Burst, Shafer Lab (AID 2284032).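 Also: fitted as a decrease in burst spike percentage below DMSO baseline.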 A digest of the protocol: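 Value is trapezoidal AUC over recordings on days 5, 7, 9 and 12 of the well-mean fraction of spikes falling in single-electrode bursts; rat cortical cultures exposed continuously from plating, treatment renewed DIV 5 and 9, fitted downward against DMSO.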

Experiment [3] can be described thus: CCTE_Shafer_MEA_dev_active_electrodes_number: CCTE's Neural Network Formation Assay for Number of Active Electrodes, Shafer Lab (AID 2284040; active = hit-call score of the fitted dose curve at least 0.9, where 1 is the maximum;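 also: potency for loss of active electrodes versus DMSO so lower counts are hits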). A digest of the protocol:
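Developing rat cortical networks on MEAs, exposed DIV 0–12. Value is the AUC of active-electrode counts (≥5 spikes/min) from days 5, 7, 9, 12, relative to DMSO.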

Experiment [4] can be described thus: CCTE_Shafer_MEA_dev_burst_rate: CCTE's Neural Network Formation Assay for Burst Rate, Shafer Lab (AID 2284042).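 Also: potency for loss of burst rate below DMSO control.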 An outline of the steps: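 Cells plated, treated day 0; recorded DIV 5, 7, 9, 12; fed and re-treated DIV 5, 9. Endpoint: bursts per recording time, active-electrode well mean, trapezoidal AUC, fitted in decreasing direction against DMSO baseline.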

Experiment [5] can be described thus: CCTE_Shafer_MEA_dev_per_burst_interspike_interval: CCTE's Neural Network Formation Assay for Burst Interspike Interval, Shafer Lab (AID 2284044).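 Also: potency for a decrease of within-burst interspike interval below DMSO level.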 An outline of the steps: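 Readout is the average time between spikes inside single-electrode bursts, taken as a well mean across bursting electrodes. Cortical neurons from rat developed networks on MEA plates under continuous 12-day exposure; recordings on days 5, 7, 9 and 12 were integrated by trapezoidal AUC.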

Experiment [6] can be described thus: CCTE_Shafer_MEA_dev_burst_duration_mean: CCTE's Neural Network Formation Assay for Mean Burst Duration, Shafer Lab (AID 2284045).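 Also: curve fitted for loss meaning shorter burst duration than DMSO.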 An outline of the steps:
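Network-formation assay in primary rat cortical neurons; treatment spans twelve days of development. Mean burst duration per well is integrated by trapezoidal AUC and fitted in the loss-of-signal direction against DMSO baseline.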

Experiment [7] can be described thus: CCTE_Shafer_MEA_dev_interburst_interval_mean: CCTE's Neural Network Formation Assay for Mean Interburst Interval, Shafer Lab (AID 2284046).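 Also: well-mean interburst interval of bursting electrodes as AUC over four recording days; curve fitted for decrease in interburst interval relative to DMSO.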 A digest of the protocol:
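Developing rat cortical networks on 48-well MEAs receive compound from the day of plating. Burst intervals from each active electrode are averaged per well, and AUC over the recording days is fitted in the negative direction against DMSO.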

The nature of experiment [8]: CCTE_Shafer_MEA_dev_inter_network_spike_interval_mean: CCTE's Neural Network Formation Assay for Mean Inter-network Spike Interval, Shafer Lab (AID 2284047). A digest of the protocol:
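Rat cortical cultures, 1.5 x 10^5 cells/well on 48-well MEA plates; continuous exposure days 0–12, medium and compound refreshed DIV 5, 9. Mean time between consecutive network-spike peaks; AUC across DIV 5/7/9/12; DMSO baseline, negative fitting direction.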

The nature of experiment [9]: CCTE_Shafer_MEA_dev_network_spike_number: CCTE's Neural Network Formation Assay for Number of Network Spikes, Shafer Lab (AID 2284048).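 Also: fit as a loss of signal meaning fewer network spikes than DMSO.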 An outline of the steps: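 Extracellular recordings from 16-electrode wells track network formation in rat cortical cultures under continuous treatment from plating. The endpoint is network spike number, expressed as AUC across DIV 5–12 relative to DMSO vehicle.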

Experiment [10] in a line: CCTE_Shafer_MEA_dev_spike_duration_mean: CCTE's Neural Network Formation Assay for Mean Spike Duration, Shafer Lab (AID 2284051).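 Also: potency for a decrease in mean network spike duration versus DMSO.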 A digest of the protocol: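 Readout is the average length of network spikes, clustered firing across electrodes, summed over DIV 5, 7, 9 and 12 as area under the curve. Neurons from rat cortex developed networks on MEA plates under continuous 12-day exposure.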

Experiment [11] is described as follows: CCTE_Shafer_MEA_dev_network_spike_duration_std: CCTE's Neural Network Formation Assay for Standard Deviation of Network Spike Duration, Shafer Lab (AID 2284052).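 Also: hits are decreases in network spike duration SD versus DMSO vehicle.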 An outline of the steps:
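Read-out is the trapezoidal area-under-the-curve across recordings made on days 5, 7, 9 and 12, fitted in the negative direction against DMSO baseline. Neurons were primary rat cortical cells treated from day 0, with treatment renewed at each feed.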

Experiment [12] can be described thus: CCTE_Shafer_MEA_dev_per_network_spike_spike_number_mean: CCTE's Neural Network Formation Assay for Mean Number of Spikes in a Network Spike, Shafer Lab (AID 2284053). A digest of the protocol: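 Continuous twelve-day exposure of developing rat cortical networks grown over 16 microelectrodes per well; spontaneous firing is captured at four time points, and the per-network-spike spike number is integrated over development by trapezoidal AUC.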

Experiment [13] in a line: CCTE_Shafer_MEA_dev_per_network_spike_spike_percent: CCTE's Neural Network Formation Assay for Percent of Spikes in a Network Spike, Shafer Lab (AID 2284054). An outline of the steps:
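Developing networks of rat cortical neurons are dosed at day 0 and recorded extracellularly four times up to day 12. The endpoint is the area under the curve of percent spikes in network spikes, fitted in the negative direction relative to DMSO.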

Experiment [14] can be described thus: CCTE_Shafer_MEA_dev_LDH: CCTE's Lactate Dehydrogenase Assay for Cytotoxicity in the Neural Network Formation Assay, Shafer Lab (AID 2284068; active = hit-call score of the fitted dose curve at least 0.9, where 1 is the maximum;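 also: exposure for twelve days from plating with re-dosing on DIV 5 and 9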). An outline of the steps:
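Cytotoxicity companion to network-formation recordings: rat cortical neurons received compound over 12 days of development, re-dosed at DIV 5 and 9 feeds. Viability was inferred from LDH enzyme activity relative to DMSO.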

Experiment [15] can be described thus: CCTE_Shafer_MEA_dev_AB: CCTE's Alamar Blue Assay for Cytotoxicity in the Neural Network Formation Assay, Shafer Lab (AID 2284083; active = hit-call score of the fitted dose curve at least 0.9, where 1 is the maximum;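 also: resazurin reduction fluorescence as viability of cultured neurons; twelve days of exposure from plating with re-dosing on DIV 5 and 9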). An outline of the steps:
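Fluorescent resazurin reduction serves as the viability read-out, with DMSO as negative control and baseline. Cells were primary rat cortical neurons grown on MEA plates and dosed from day 0 to day 12, treatment renewed on DIV 5 and 9.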

The nature of experiment [16]: CCTE_Shafer_MEA_dev_mutual_information_norm: CCTE's Neural Network Formation Assay for Mutual Information Normalization, Shafer Lab (AID 2284091).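 Also: mutual information between electrodes summarised as area under curve across four recording days; potency is for a decrease in mutual information relative to DMSO.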 A digest of the protocol: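 Exposure of primary rat cortical neurons began at plating and ran to DIV 12, with full media and treatment renewal after DIV 5 and 9 recordings. Mutual information AUC (DIV 5–12) was analysed for loss versus DMSO.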

The nature of experiment [17]: CCTE_Shafer_MEA_dev_correlation_coefficient_mean: CCTE's Neural Network Formation Assay for Mean Correlation Coefficient, Shafer Lab (AID 2284093).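 Also: well mean pairwise spike train correlation integrated as AUC over recording days 5 to 12; potency fitted for loss of correlation relative to DMSO vehicle wells.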 A digest of the protocol:
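Read-out: well-mean correlation coefficient of spike trains between electrode pairs, collapsed over four recording days as trapezoidal area-under-the-curve. Developing rat cortical neuron networks grown on MEAs received test chemical continuously from plating.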

Experiment [18] in a line: UKN2_HCS_IMR90_neural_migration: University of Konstanz (UKN) Leist Lab Neural Crest Cell Migration Assay in human induced IMR90 Pluripotent Stem Cells (UKN2) (AID 2284204). Particulars: actives raise or lower the signal. A digest of the protocol: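 Using a 96-well stopper format with PLO/laminin/fibronectin coating, neural crest cells from iPSC migrate in cytokine-supplemented N2-S medium; after 24 h, chemicals are applied for a further 24 h, then cells are imaged after dye staining.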

Experiment [19] in a line: IUF_NPC1b_proliferation_BrdU_72hr: Leibniz Research Institute for Environmental Medicine (IUF) 72-hour Neural Progenitor Cell Bromodeoxyuridine (BrdU) Proliferation Assay (NPC1b) (AID 2284207). An outline of the steps: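 Neural progenitor spheres of human fetal origin are treated for three days; BrdU added for the last 16 h is quantified by luminescence ELISA, with DMSO as baseline and EGF/FGF omission as positive control.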

Experiment [20] in a line: IUF_NPC1a_proliferation_area_72hr: Leibniz Research Institute for Environmental Medicine (IUF) 72-hour Neural Progenitor Cell Proliferation Area Assay (NPC1a) (AID 2284208). A digest of the protocol:
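hNPC spheres (human fetal cortex, GW 16-19), one per poly-Hema U-bottom well; EGF+FGF medium; dosed day 0, no re-dosing; 72 h, 37C, 5% CO2; phase-contrast sphere area; DMSO = baseline; minus-GF = positive ctrl.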

Experiment [21] is described as follows: CCTE_Mundy_HCI_Cortical_Synap_Neur_Matur_NeuriteSpotCountPerNeuriteLength: CCTE's Synaptogenesis and Neurite Maturation Assay in rat cortical cells for Neurite Spot Count per Neurite Length, Mundy Lab (AID 2284210). An outline of the steps: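 Neurite-associated synapse density (synaptophysin puncta per unit neurite length) is measured by fluorescence high-content imaging in rat cortical cultures treated from DIV 7 and fixed at DIV 12, with DMSO as negative control.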

The nature of experiment [22]: CCTE_Mundy_HCI_Cortical_NOG_NeuriteCount: CCTE's Neurite Outgrowth Assay in rat cortical cells for Neurite Count, Mundy Lab (AID 2284212).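 Also: cells fixed about two days after chemical exposure began.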 A digest of the protocol: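 Rat cortical primary cells; compound added 2 h post-plating, 1/10 dilution of working solution. Anti-betaIII-tubulin/AF488 ICC; ArrayScan neurite count vs DMSO.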

Broadly, the AC50 is the concentration giving half of the maximal activity seen. Turning to `CCOP(=O)(OCC)OC(Cl)C(Cl)(Cl)Cl` (configuration not stated), the AC50 in experiment [1] is 1.64 µM (active); in experiment [2] it was 1.32 µM (active); in experiment [3] it was 2.52 µM (active); in experiment [4], 0.945 µM (active); in experiment [5], 3.48 µM (active); in experiment [6], 1.22 µM (active). The AC50 in experiment [7] was 3.57 µM (active); in experiment [9], 0.833 µM (active); in experiment [10], 1.39 µM (active); in [11], 0.602 µM (active); in experiment [12] it was 1.92 µM (active); in experiment [13], 2.25 µM (active). For the same compound, the AC50 in experiment [14] was 0.825 µM (active); in experiment [15], 2.24 µM (active); in experiment [16] it was 0.797 µM (active); in experiment [17], 1.13 µM (active); in experiment [21], 49.6 µM (active). In addition, the compound was called inactive in [8], in [18], in experiment [19], in experiment [20] and in experiment [22].
